Laboratory results: paper PMC11006913

Each sequence was assayed against HOXA4 (Homo sapiens, UniProt Q00056 201-287, W262F) (assay: PBM; 200 nM protein, PBS). Conditions: dsDNA, one strand shown.
Sequence of HOXA4 (Q00056 201-287 W262F): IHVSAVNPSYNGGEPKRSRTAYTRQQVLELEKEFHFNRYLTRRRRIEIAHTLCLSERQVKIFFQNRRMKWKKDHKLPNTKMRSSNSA
In the case of CACGCCCC, the binding signal is reported as 9.99 upbm affinity estimate (log intensity, higher = more binding, comparable within an allelic series). For GGGGCTCA, the binding signal was 9.78 upbm affinity estimate (log intensity, higher = more binding, comparable within an allelic series). CCCGTCCC was tested, and the binding signal was 9.95 upbm affinity estimate (log intensity, higher = more binding, comparable within an allelic series).

These sequences were tested against ALX3 (Homo sapiens, UniProt O95076 139-225, N203S) (assay: PBM; 200 nM protein, PBS). Conditions: dsDNA, one strand shown.
Sequence of ALX3 (O95076 139-225 N203S): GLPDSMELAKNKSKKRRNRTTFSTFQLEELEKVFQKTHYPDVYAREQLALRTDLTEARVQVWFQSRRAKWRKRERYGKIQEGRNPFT
In the case of ATATTAAT, the binding signal is reported as 8.74 upbm affinity estimate (log intensity, higher = more binding, comparable within an allelic series). For GCAGCTGC, the binding signal was 7.82 upbm affinity estimate (log intensity, higher = more binding, comparable within an allelic series). In the case of CCAGGGGC, the binding signal is reported as 7.65 upbm affinity estimate (log intensity, higher = more binding, comparable within an allelic series).

These sequences were tested against HOXA2 (Homo sapiens, UniProt O43364 129-215) (assay: PBM; 200 nM protein, PBS). Conditions: dsDNA, one strand shown.
Sequence of HOXA2 (O43364 129-215): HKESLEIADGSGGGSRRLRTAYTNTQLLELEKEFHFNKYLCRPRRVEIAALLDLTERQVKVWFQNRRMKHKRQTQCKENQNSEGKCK
In the case of GCAGCTGC, the binding signal is reported as 7.36 upbm affinity estimate (log intensity, higher = more binding, comparable within an allelic series). With CCAGGGGC the binding signal was 7.27 upbm affinity estimate (log intensity, higher = more binding, comparable within an allelic series). In the case of GGGGCCCC, the binding signal is reported as 7.38 upbm affinity estimate (log intensity, higher = more binding, comparable within an allelic series). With GCCCGGGC the binding signal was 7.45 upbm affinity estimate (log intensity, higher = more binding, comparable within an allelic series).
